Assay results published in PubChem BioAssay (NCI).
This is part of a sample that, as a whole, favours compounds with a hit. Of some 83,000 tested, about 20% had one in any assay.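 Growth was measured after 48 h exposure to one concentration of compound in 96-well plates. Values under 10 count as active.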 Activity calls are given as the source filed them.

System: NCI-H23 lung
Experiment: NCI-60 one-dose screen, 48 h (100 = growth as untreated, 0 = no growth, -100 = all killed)
Conditions: 10 µM unless noted

SMILES | growth
O=c1c2ccccc2n2cnc3ccc(Cl)c1c32 | 86.2% (inactive)
CCN(CC)CC(O)COc1c(Br)c(Br)c(Br)c2c1OC(C)(C)C2 (centres undefined) | 96.1% (inactive)
N#Cc1c(-c2ccccc2)cc(-c2ccccc2)n(CCCC(=O)Nc2ccccc2N)c1=O | 73.5% (inactive)
CC1OC(n2c3ccccc3c3c4c(c5c6ccccc6[nH]c5c32)C(=O)N(CCN2CCCC2)C4=O)CC(O)C1O (centres undefined) | 41% (inactive)
CCOC(=O)NC(C)C | 106% (inactive)
COc1ccc2[nH]c(C(=O)N3CCN(C(=O)OCc4ccc5c(Cl)cc(Cl)c(O)c5n4)CC3)cc2c1 | -85.8% (active)
O=C(/C=C/c1ccccc1)Nc1ncc(Cc2ccccc2Cl)s1 | 51.8% (inactive)
COC12C=C/C(=C(/C(=O)OCc3ccncc3)C(=O)CCCCCCCCC3(OC)C=C/C(=C(/C(=O)OCc4ccncc4)C(=O)CCCCCCCC1)O3)O2 | -61.1% (active)
CC(C)=CC(=O)OCC(=O)O[C@@H]1C[C@]2(C(C)C)O[C@@]1(C)[C@@H]1CC[C@@H](C)[C@H]1[C@@H]2OC(=O)/C=C/c1ccccc1 | 76% (inactive)
COc1ccc(Cc2cnc(NC(=O)c3cc(C)oc3C)s2)cc1 | 59.5% (inactive)
NC(Cc1ccc(O)c([N+](=O)[O-])c1)C(=O)O (centres undefined) | 98.5% (inactive)
CC(C)COc1nc2c(c(=O)n(C)c(=O)n2C)n1C | 98.5% (inactive)
CCc1ccccc1-n1c(-c2ccc(OC)cc2)cc(-c2ccc(OC)cc2)c(C#N)c1=O | 73.8% (inactive)
CCCCCOC(=O)c1c(C)[nH]c(/C=C2\N=C(c3ccc[nH]3)C=C2OC)c1C | -59.1% (active)
